# Source: PubChem
# Only some compounds are listed: those with a hit (about 11% of all), similar ones and a draw of the others.
# Pf growth 96h: P. falciparum growth inhibition at 96 hours. AID 504834. P. falciparum luciferase reporter growth, 96 h. 6.9% of 320,000 active. Potency, µM (titrated, usually from 28.7 µM), inactives show at the top dose activity change, negative = inhibition, actives largely listed as inhibitors; further: on the % scale 0 is the no-effect control and ±100 the full control effect
#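 Infected RBCs, 2% Hct / 0.05% parasitemia final; luciferase-reporter P. falciparum; cpd 96 h, 37 C, 5% CO2; luciferase detection reagent; luminescence.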
# Pf growth 48h: inhibits P. falciparum growth in the first generation, 48 h; P. falciparum luciferase growth in erythrocytes, 48 h; Potency, µM (doses to about 28.7 µM), for the others: at the highest dose activity change, negative = inhibition, actives largely listed as inhibitors; 5.9% of 310,000 active; further: on the % scale 0 is the no-effect control and ±100 the full control effect
#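 A one-generation exposure of luciferase-tagged malaria parasites in RPMI 1640/Albumax erythrocyte culture, 37 C and 5% CO2. Inhibition is inferred from decreased luminescence after adding detection reagent.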
# HCV inhibitor: HCV inhibition. Huh7.5.1 HCVcc-Cre infection, luciferase reporter, 44 h. Potency, µM (series often up to 41.8 µM), without a hit: top-dose activity change, negative = inhibition, actives largely listed as inhibitors. 3.4% of 340,000 active; further: on the % scale 0 is the no-effect control and ±100 the full control effect
#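 Whole-lifecycle infectious HCVcc-Cre system; cells 1,000/well, compound then virus (~0.5 moi) added 4 h after plating, 44 h culture. Luciferase read 15 sec following 15 min substrate incubation, room temp.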
# AMA1-RON2 inh: disrupts binding of P. falciparum AMA1 to RON2 | AlphaScreen AMA1-biotinylated RON2 peptide binding | 0.2% of 360,000 active | Potency, µM (series often up to 58.2 µM), for the others: at the highest dose activity change, negative = inhibition, usual class: inhibitors;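 further: 0% = vehicle wells and -100% = peptide control; nearly all actives have a fitted effect of over 45% in size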
#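 AMA1 (3D7) with his tag at 25 nM final met compounds first, then biotinylated RON2 peptide at 25 nM; detection used donor plus acceptor beads, 10 µg/mL apiece, read by AlphaScreen after 30 min at room temperature.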
# AmpC detergent: blocks E. coli AmpC beta-lactamase in detergent assay | 0.041% of 370,000 active | Potency, µM (doses to about 114 µM), for inactives: top-dose activity change, negative = inhibition, hits mostly inhibitors | AmpC hydrolysis of nitrocefin, absorbance 480 nm, 0.01% Triton | P00811;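 further: 0% = no-compound wells and -100% = no-enzyme wells; nearly all actives have a fitted effect of over 25% in size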
# Target sequence (P00811 whole entry, looked up): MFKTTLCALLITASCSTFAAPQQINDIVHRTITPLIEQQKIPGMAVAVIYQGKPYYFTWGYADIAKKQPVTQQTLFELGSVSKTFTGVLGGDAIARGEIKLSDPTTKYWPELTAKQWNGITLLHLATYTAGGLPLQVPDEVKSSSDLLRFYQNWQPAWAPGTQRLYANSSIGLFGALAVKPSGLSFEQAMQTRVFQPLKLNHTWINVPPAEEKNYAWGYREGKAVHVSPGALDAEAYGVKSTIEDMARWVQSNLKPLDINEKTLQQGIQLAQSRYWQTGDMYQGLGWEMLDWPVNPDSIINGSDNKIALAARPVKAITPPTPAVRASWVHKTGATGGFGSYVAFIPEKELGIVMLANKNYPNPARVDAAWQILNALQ
#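 AmpC (5.3 nM in the dispensed reagent) in 20 mM phosphate pH 7.0 with 0.01% (detergent screen) or 0.0001% Triton X-100 was preincubated with compounds for 15 min at room temperature. Nitrocefin was then added from an 800 uM solution, and hydrolysis was followed at 480 nm.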
# AmpC no deterg: blocks E. coli AmpC beta-lactamase in detergent-free assay; Potency, µM (series often up to 57.1 µM), inactives show at the highest dose activity change, negative = inhibition, most hits filed as inhibitors; 0.52% of 330,000 active; P00811; AmpC nitrocefin hydrolysis, absorbance 480 nm, 0.0001% Triton;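 further: plate controls were no compound for no effect and no enzyme for full effect; nearly all actives have a fitted effect of over 20% in size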
#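 AmpC (5.3 nM in the dispensed reagent) in 20 mM phosphate pH 7.0 with 0.01% (detergent screen) or 0.0001% Triton X-100 was preincubated with compounds for 15 min at room temperature. Nitrocefin was then added from an 800 uM solution, and hydrolysis was followed at 480 nm.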
# HCV confirm: HCV inhibition, cherry-pick confirmation | Potency, µM (series often up to 41.8 µM), without a hit: at the top dose activity, negative = inhibition, hits mostly inhibitors | shares compounds with HCV inhibitor | 78% of 640 active | HCVcc-Cre infectious virus cell assay, luciferase, inhibition; further: nearly all actives have a fitted effect of over 80% in size
# HCV cytotox: toxic to HCV host cells, flagging false HCV inhibitors; shares compounds with HCV inhibitor; Potency, µM (top dose mostly 41.8 µM), without a hit: top-dose activity change, negative = cytotoxicity, actives largely listed as inhibitors; 22% of 640 active; HCV host cell line cytotoxicity counterscreen;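 further: 44 h compound exposure; on the % scale 0 is the no-effect control and ±100 the full control effect; nearly all actives have a fitted effect of over 55% in size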
# Active calls of the source: *; u = inconclusive; x = not tested or not shown; [ ] = dose if it differs, or a comment. The call rests on the fitted dose curve; in most records, active means well fitted curve in the direction sought with a large enough effect; inconclusive means small, poorly fitted or top-dose-only effect, or another doubt; inactive means no such curve, though single readings can be large; an effect the other way counts as inactive or inconclusive. Potency means the concentration at half of the fitted maximal effect.
SMILES,Pf growth 96h,Pf growth 48h,HCV inhibitor,AMA1-RON2 inh,AmpC detergent,AmpC no deterg,HCV confirm,HCV cytotox
Cc1ccc(NC(=O)Cc2c(C(=O)O)c(C)cn2C)cc1Cl,x,x,x,x,9%,x,x,x
COc1cccc(C(=O)Nc2cccc(-c3cn4ccsc4n3)c2)c1OC,x,x,x,x,23%,x,x,x
COc1ccc(S(=O)(=O)N(C)C)cc1NC(=O)C1CCN(c2ncnc3sc(C)c(C)c23)CC1,x,x,8.9µM*,30%,x,x,8.9µM*,u
Cc1ccc(NC(=O)CN2C(=O)CSc3ccc(S(=O)(=O)N4CCCC4)cc32)c(C)c1,x,x,x,x,-1%,x,x,x
CCN1C(=O)/C(=C\c2cccs2)C(C(=O)OC)=C1C,u,x,4µM*,-29%,u,-4%,u,u
Cc1nn2c(N3CCCC3)c3c(nc2c1-c1ccccc1)CCC3,u,u,-12%,15%,-8%,-9%,x,x
O=c1n(Cc2ccccc2)nc2n1-c1cc(Cl)ccc1OC2,x,x,x,x,-2%,x,x,x
CCOC(=O)c1cc2c(ccc3nc(C)c(C)c32)[nH]c1C,-3%,u,3.2µM*,13%,3%,12%,13µM*,20%
Cc1cccc(S(=O)(=O)c2cn(C)c3cc(N4CCC(C)CC4)c(F)cc3c2=O)c1,x,x,x,x,9%,x,x,x
COc1ccc(-n2ncc3c(NCc4cccs4)ncnc32)cc1,x,99%,u,3%,1%,-35%,x,x
CCOc1cc(-c2noc(-c3ccncc3)n2)cc(Br)c1OC,u,13%,u,12%,u,-8%,u,25%
CCOC(=O)c1cc(-c2ccco2)nc2c1c(C)nn2CCC#N,u,8.3µM*,u,3%,u,34%,u,10%
Cc1cc2[nH]c(=O)c(=O)[nH]c2cc1S(=O)(=O)N1CCN(c2ccccc2F)CC1,u,u,6%,5%,7%,-19%,x,x
C=C(C)COc1ccc(-c2nc(N)ncc2Oc2ccccc2OCC)c(O)c1,-70%,u,4.5µM*,-14%,0%,-4%,25µM*,35%
COc1cc(N)c(Cl)cc1C(=O)N[C@H]1CCN(CCCOc2ccc(F)cc2)C[C@H]1OC,4.7µM*,2.6µM*,1.8µM*,-5%,u,105%,4.4µM*,4%
COc1ccccc1CNC(=O)CN1C(=O)CCc2cc(S(=O)(=O)N3CCOCC3)ccc21,x,x,x,x,6%,x,x,x
COc1ccc(/C=C/C(=O)Nc2cccc(S(=O)(=O)NC3=NCCCCC3)c2)cc1OC,u,u,6.3µM*,13%,u,0%,20µM*,u
CC1CN(C)C(C)CC1OC(=O)C(c1ccccc1)c1ccccc1 (stereo not drawn),x,x,u,-2%,x,x,25µM*,-22%
COc1cc2c(=O)n(CCC(=O)NCC3CCCO3)c(=O)n(CC(=O)c3ccc(Cl)cc3)c2cc1OC (stereo not drawn),36%,-2%,2µM*,0%,-4%,48%,7.9µM*,26%
CCc1nnc(SCc2cccc(Cl)c2)c2cc3sccc3n12,x,x,x,x,0%,x,x,x
O=C(Nc1cccc(Cl)c1)C1CCCN(c2ncnc3c2nc2n3CCCCC2)C1 (stereo not drawn),x,x,x,x,5%,x,x,x
CCCC1(C(=O)OCC)NC(c2ccc(N(C)C)cc2)C2C(=O)N(c3ccc(OCC)cc3)C(=O)C21 (stereo not drawn),u,12µM*,12%,-2%,-16%,22%,x,x
CC(C)Oc1ccc(C(=O)Nc2ccccc2N2CCOCC2)cc1,187%,u,-4%,11%,6%,34%,x,x
COc1cc(C(=O)N(Cc2cc3cc(C)ccc3[nH]c2=O)CC2CCCO2)cc(OC)c1OC (stereo not drawn),-4%,-2%,5%,0%,-16%,-2%,x,x
COc1ccc(N2CCN(CCCNC(=O)C3CCC(CNc4nc(=S)[nH]c5ccccc45)CC3)CC2)cc1 (stereo not drawn),-27%,u,2.5µM*,-3%,4%,-1%,6.3µM*,22µM*
SMILES,Pf growth 96h,Pf growth 48h,HCV inhibitor,AMA1-RON2 inh,AmpC detergent,AmpC no deterg,HCV confirm,HCV cytotox
NC(=O)C1CCCN(C(=S)NCc2ccc3c(c2)OCO3)C1 (stereo not drawn),0%,32%,-8%,32%,-1%,-24%,x,x
CCOC(=O)N1CCN(C(=O)c2cc3ccccc3o2)CC1,41%,9%,7%,24%,-12%,-10%,x,x
Cc1nc2sccn2c(=O)c1S(=O)(=O)Nc1cc(Cl)ccc1O,x,x,x,x,12%,x,x,x
Cc1cc(C)c2nc(C)cc(Nc3ccc(C(=O)N(C)C)cc3)c2c1,4%,u,6%,-3%,0%,-6%,x,x
COc1ccc(OC)c(NC(=O)c2ccccc2SC)c1,x,7%,8.9µM*,1%,0%,-20%,u,-13%
CCS(=O)(=O)N1CCC(C(=O)NC2CCCCCCC2)CC1,-16%,3%,6%,28%,1%,u,x,x
COc1ccc(Br)cc1/C=C/C(=O)Nc1ccc(C)cc1,-6%,0%,u,-2%,2%,-17%,7µM*,8%
Cc1ccc(C)c(N2CCN(CCCNC(=O)c3ccc4nc(CCc5ccccc5)oc4c3)CC2)c1,x,x,x,x,-3%,x,x,x
CC(=O)c1sc(NC(=O)CCS(=O)(=O)c2ccc(C)cc2)nc1C,22%,u,2.8µM*,3%,u,-8%,u,u
[O-][n+]1onc2c3cc(-c4ccccc4)nnc3ccc21,11%,38%,u,20%,-14%,-7%,u,-21%
CCCCCNc1nc2sc3c(c2c(=O)n1-c1cccc(Cl)c1)CCN(C)C3,0.17µM*,1.5µM*,1µM*,-17%,0%,119%,2.2µM*,22%
CCOc1cc(CNC(C)(C)C)ccc1OCC(=O)Nc1cccc(C(F)(F)F)c1,43%[1.15 µM],6.6µM*,u,1%,0%,-12%[2.29 µM],3.1µM*,17%
O=C(COc1ccccc1)NCC1CCCO1 (stereo not drawn),33%,33%,7%,-1%,-1%,-7%,x,x
Clc1cccc(-c2cc3nc4c(c(N5CCOCC5)n3n2)CCCC4)c1,x,u,u,29%,-11%,74%,14µM*,-11%
Cc1cccc(OCC(=O)Nc2ccc(S(=O)(=O)N(Cc3ccccc3)c3ccccc3)cc2)c1,x,x,x,x,25%,x,x,x
